# Results: ChEMBL document CHEMBL3988442, “University of Dundee, Small-Polar-MMV Screening Library” (2021)
# For some assays here: Measured potencies and affinities stand elsewhere.
# Columns and labels:
# Set-up in all cases: scale not given: direction of the effect not stated beside the values
# [1] = biological target: Protein translocase subunit SecA (Escherichia coli (strain K12)) (UniProt P10408); assay: Assay to Identify E. coli SecA ATPase Inhibitors; type: functional; details: 30 µM
# [2] = biological target: T1, Ubiquitin-activating enzyme e1, putative (Leishmania donovani (strain BPK282A1)) (UniProt E9BSI1); assay: Leishmania donovani Ubiquitin Activating Enzyme (LdE1); type: functional; details: 30 µM
# T1 sequence (whole entry): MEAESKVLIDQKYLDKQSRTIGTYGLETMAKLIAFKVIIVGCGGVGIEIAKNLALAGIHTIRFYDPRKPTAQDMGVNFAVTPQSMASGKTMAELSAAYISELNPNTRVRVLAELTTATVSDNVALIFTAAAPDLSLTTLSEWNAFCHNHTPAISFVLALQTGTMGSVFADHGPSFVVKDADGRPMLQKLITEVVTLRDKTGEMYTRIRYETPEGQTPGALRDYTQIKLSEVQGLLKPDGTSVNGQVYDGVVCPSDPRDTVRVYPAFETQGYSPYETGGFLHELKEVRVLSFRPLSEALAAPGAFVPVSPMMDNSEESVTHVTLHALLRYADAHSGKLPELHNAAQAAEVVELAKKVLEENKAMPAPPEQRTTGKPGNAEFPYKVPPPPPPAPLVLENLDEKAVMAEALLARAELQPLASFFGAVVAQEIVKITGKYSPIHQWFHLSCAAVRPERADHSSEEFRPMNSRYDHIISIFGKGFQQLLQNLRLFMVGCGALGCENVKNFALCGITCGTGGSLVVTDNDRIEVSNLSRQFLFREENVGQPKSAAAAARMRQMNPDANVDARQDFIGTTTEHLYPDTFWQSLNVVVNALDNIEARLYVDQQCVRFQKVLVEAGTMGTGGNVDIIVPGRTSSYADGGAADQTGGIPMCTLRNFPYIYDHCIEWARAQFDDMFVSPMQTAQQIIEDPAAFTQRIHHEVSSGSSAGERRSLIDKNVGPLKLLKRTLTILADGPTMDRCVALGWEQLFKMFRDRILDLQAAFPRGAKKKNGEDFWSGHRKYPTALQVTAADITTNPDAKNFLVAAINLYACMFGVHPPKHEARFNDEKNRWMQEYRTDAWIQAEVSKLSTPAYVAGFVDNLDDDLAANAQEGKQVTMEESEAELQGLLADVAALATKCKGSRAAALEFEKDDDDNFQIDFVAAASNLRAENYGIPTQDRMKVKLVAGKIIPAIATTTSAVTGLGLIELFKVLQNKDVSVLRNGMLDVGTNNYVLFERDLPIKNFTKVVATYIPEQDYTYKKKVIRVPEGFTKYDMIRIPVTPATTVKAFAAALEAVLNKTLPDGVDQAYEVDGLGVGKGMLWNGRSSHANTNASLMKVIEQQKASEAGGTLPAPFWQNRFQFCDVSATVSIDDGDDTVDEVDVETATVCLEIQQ
# [3] = biological target: Sialic acid-binding Ig-like lectin 9 (Homo sapiens) (UniProt Q9Y336); assay: Hs-Siglec9 ALPHAscreen SOP 20170721; details: 10 µM
# Trypanosoma cruzi = assay: Trypanosoma cruzi phosphomannomutase and mannose-1-phosphate guanylyltransferase assay; type: functional; details: 10 µM
# [4] = biological target: T2, Arginase-2, mitochondrial (Homo sapiens) (UniProt P78540); assay: in vitro enzyme assay to detect the production of urea directly proportional to the activity of Arginase II; type: functional; details: 33.3 µM; further: in the data most compounds retested in dose-response had high values
# T2 sequence (whole entry): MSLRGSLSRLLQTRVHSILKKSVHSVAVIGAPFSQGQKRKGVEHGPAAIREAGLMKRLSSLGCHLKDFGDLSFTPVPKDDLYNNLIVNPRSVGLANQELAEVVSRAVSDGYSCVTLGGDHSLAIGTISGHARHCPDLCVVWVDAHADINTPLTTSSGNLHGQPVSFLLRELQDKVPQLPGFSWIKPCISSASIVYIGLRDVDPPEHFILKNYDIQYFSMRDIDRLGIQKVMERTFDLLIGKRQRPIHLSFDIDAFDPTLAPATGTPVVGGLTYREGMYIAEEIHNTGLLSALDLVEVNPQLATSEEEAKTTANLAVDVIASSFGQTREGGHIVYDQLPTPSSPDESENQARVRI
# [5] = biological target: T3, Proteasome subunit beta (Trypanosoma cruzi) (UniProt O96673); assay: Trypanosoma cruzi proteasome chymotrypsin-like activity (TcProtChymo) assay.; further: in the data most compounds retested in dose-response had high values; type: functional; details: 9.37 µM
# T3 sequence (whole entry): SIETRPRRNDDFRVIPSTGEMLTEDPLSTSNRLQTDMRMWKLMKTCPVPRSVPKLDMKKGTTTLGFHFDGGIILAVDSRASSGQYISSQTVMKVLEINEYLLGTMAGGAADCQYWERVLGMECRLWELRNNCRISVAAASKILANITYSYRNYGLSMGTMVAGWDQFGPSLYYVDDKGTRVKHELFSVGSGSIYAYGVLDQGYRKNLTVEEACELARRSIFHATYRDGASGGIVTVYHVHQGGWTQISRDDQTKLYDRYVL
# Homo sapiens = species: Homo sapiens; assay: To identify inhibition of the IFN signalling (Jak-Stat) pathway via expression of an eGFP reporter gene under the control of an IFN-stimulated response element (ISRE) containing MxA promoter.; type: functional; details: 30 µM
# [6] = biological target: T4, Tyrosyl-tRNA synthetase, putative (Trypanosoma cruzi (strain CL Brener)) (UniProt Q4DSP6); assay: Trypanosoma cruzi tyrosyl tRNA synthetase (TcYRS) _High Tyrosine SOP; type: functional; details: 30 µM; further: in the data most compounds retested in dose-response had high values
# T4 sequence (whole entry): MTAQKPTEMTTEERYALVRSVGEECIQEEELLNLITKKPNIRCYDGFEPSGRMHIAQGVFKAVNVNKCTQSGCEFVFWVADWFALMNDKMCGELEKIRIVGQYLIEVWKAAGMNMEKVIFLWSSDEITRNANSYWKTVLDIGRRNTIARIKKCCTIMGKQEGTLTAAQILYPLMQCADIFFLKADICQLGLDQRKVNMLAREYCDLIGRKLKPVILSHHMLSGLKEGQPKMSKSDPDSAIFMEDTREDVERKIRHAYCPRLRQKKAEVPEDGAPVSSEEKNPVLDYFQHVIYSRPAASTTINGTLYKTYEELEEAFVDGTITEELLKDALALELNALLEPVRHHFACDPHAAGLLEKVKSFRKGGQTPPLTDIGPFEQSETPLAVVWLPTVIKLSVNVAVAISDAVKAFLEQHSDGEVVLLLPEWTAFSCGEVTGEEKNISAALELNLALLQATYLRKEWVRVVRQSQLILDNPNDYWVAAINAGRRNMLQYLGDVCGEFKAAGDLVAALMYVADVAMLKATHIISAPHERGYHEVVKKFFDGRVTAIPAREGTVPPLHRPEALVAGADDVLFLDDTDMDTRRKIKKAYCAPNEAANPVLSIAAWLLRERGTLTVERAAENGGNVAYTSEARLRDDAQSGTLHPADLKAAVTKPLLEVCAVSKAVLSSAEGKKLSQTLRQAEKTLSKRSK
# [7] = biological target: T4, Tyrosyl-tRNA synthetase, putative (Trypanosoma cruzi (strain CL Brener)); assay: Trypanosoma cruzi tyrosyl tRNA synthetase (TcYRS) SOP; type: functional; details: 30 µM
# [8] = biological target: Chromo domain-containing protein 1 (Saccharomyces cerevisiae (strain ATCC 204508 / S288c) (Baker's yeast)) (UniProt P32657); assay: ScCHD-1 Enzyme Inhibition Assay; type: functional; details: 30 µM; further: in the data most compounds retested in dose-response had high values
# Chain of Chromo domain-containing protein 1 (Saccharomyces cerevisiae (strain ATCC 204508 / S288c) (Baker's yeast)) (P32657 whole entry, the tested form may be a part): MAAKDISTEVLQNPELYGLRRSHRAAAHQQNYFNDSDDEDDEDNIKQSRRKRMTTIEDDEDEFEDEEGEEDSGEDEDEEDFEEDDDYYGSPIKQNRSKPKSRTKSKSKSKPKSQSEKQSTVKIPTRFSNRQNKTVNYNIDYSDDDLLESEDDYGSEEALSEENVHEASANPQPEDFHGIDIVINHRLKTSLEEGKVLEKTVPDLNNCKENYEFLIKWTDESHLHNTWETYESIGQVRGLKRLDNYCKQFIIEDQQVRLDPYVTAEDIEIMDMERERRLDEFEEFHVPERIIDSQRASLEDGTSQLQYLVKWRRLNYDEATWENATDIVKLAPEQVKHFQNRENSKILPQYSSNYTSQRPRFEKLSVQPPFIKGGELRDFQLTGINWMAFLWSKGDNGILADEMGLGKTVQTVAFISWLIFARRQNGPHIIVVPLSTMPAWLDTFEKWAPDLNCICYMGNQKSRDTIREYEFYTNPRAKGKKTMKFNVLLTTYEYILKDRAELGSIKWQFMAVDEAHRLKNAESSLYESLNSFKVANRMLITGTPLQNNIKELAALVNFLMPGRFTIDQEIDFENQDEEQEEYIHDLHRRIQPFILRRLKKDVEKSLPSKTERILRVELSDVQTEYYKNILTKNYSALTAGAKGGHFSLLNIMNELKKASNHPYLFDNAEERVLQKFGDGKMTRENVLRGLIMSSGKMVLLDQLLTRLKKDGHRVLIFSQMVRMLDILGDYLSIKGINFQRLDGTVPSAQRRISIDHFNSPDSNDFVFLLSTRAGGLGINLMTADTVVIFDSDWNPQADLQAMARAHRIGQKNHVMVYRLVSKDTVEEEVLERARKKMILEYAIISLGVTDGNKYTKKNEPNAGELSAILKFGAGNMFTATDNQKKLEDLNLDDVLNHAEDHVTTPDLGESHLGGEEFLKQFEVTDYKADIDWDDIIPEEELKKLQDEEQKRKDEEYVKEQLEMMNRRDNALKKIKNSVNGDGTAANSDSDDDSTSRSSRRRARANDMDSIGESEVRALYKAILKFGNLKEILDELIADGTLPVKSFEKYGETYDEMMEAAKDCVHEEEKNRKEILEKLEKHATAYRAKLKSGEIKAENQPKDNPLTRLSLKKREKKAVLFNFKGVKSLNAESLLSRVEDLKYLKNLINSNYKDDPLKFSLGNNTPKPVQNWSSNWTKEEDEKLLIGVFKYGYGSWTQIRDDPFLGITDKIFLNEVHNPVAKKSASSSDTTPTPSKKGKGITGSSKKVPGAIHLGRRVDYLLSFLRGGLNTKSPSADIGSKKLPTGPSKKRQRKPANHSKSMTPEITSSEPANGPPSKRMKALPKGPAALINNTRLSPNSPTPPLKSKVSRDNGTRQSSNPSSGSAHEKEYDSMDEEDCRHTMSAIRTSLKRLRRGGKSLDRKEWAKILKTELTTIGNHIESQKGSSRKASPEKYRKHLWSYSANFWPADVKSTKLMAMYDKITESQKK
# Chain of Sialic acid-binding Ig-like lectin 9 (Homo sapiens) (Q9Y336 whole entry): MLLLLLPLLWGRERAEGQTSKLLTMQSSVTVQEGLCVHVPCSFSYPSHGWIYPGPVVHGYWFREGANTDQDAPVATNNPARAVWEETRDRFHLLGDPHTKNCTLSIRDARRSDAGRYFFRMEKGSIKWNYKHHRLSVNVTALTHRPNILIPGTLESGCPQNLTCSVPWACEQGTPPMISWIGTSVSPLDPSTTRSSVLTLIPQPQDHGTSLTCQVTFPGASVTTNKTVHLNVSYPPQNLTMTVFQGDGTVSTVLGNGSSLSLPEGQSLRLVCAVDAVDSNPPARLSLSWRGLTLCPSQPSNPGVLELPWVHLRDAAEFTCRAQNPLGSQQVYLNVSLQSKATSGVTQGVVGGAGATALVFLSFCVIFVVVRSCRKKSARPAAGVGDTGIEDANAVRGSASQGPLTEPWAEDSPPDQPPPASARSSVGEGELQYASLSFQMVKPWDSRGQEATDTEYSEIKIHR
# Chain of Protein translocase subunit SecA (Escherichia coli (strain K12)) (P10408 whole entry): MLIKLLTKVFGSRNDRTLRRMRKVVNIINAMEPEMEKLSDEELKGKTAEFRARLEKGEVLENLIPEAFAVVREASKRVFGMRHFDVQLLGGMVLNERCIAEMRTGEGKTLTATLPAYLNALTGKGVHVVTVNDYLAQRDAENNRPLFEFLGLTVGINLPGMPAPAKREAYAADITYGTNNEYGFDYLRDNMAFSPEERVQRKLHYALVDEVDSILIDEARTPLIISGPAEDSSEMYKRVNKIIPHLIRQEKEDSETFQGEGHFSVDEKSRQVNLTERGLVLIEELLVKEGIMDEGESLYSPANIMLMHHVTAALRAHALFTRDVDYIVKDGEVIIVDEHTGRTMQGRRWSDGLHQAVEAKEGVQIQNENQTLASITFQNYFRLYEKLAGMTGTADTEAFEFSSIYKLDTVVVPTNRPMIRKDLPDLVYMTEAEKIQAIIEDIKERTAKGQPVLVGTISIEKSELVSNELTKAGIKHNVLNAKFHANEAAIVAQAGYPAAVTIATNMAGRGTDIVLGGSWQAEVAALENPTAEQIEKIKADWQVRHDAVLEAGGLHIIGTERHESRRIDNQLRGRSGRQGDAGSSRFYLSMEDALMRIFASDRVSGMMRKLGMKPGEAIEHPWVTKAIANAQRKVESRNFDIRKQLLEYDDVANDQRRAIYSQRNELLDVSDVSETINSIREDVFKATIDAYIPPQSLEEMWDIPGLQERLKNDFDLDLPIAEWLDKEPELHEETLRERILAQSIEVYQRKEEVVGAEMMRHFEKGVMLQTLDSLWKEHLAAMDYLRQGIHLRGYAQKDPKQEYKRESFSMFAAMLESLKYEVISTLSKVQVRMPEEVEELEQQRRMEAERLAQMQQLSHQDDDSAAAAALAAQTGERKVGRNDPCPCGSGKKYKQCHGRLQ
Structure (SMILES),Percent Effect [1] [%],Percent Effect [2] [%],Percent Effect [3] [%],Percent Effect (Trypanosoma cruzi) [%],Percent Effect [4] [%],Percent Effect [5] [%],Percent Effect (Homo sapiens) [%],Percent Effect [6] [%],Percent Effect [7] [%],Percent Effect [8] [%]
Cc1ccc(C(=O)N2CCC3(CC2)CC(N2CCCC2)C3)cc1,-4.52,11.7,1.16,-0.75,1.83,7.12,-12.1,8.7,12.5,-4.42
O=C(CCN1CCCN(c2nccs2)CC1)Nc1ccccc1,-2.89,10.7,-7.96,-4.82,-5.76,13.2,17.4,-0.526,-5.13,-12
O=C(CCc1cc2n(n1)CCN(Cc1ncc[nH]1)C2)N1CCCC1,-3.73,18.9,0.852,1.07,13.6,14.4,15.1,4.79,19.5,-1.96
CNc1ccc(CC2CCCN(C(=O)c3cnc(C)nc3)C2)nn1 (stereo not given),0.212,12,-9.66,-0.197,4.87,17.1,12.2,5.29,12.5,-20.6
CCc1n[nH]c(C2CN(C(=O)c3nc(C)n4ccccc34)CCO2)n1 (stereo not given),-2.26,13,11.1,-1.49,10,9.82,-10.3,4.9,16.5,-11
O=C(Cc1c[nH]c2ccccc12)N1CCC(Nc2cccnn2)CC1,-6.75,15.6,5.29,-4.1,3.07,5.96,5.15,7.84,16.5,-5.46
COc1c(CNC2CCc3cc(F)ccc32)c(C)nn1C (stereo not given),-0.933,7.79,8.9,-0.187,5.94,-1.23,-9.97,3.92,9.41,-0.439
Cc1ccc(F)cc1C(=O)N1C[C@@H](CN2CCOCC2)[C@@H](CO)C1,-9.2,8.11,5.12,2.23,4.54,9.76,2.21,5.85,9.76,-3.39
CN1CC(=O)N(c2cnn(C)c2)CC12CCN(C(=O)c1ccsc1)C2 (stereo not given),-5.41,1.3,3.75,-6.13,2.43,6.27,-0.162,2.63,2.56,-2.51
CCOC(=O)CNC(=O)c1cccnc1Oc1ccc(Cl)cc1,3.19,1.3,56.3,0.375,6.85,11.6,25.5,3.87,0,-12.4
CSc1ccccc1C(C(=O)O)N1CCN(Cc2ccccn2)CC1 (stereo not given),-6,13.5,6.14,9.21,60.5,10.8,14.2,6.92,19.5,0.128
O=C(NCC1CC1)[C@H]1C[C@H]2OCC[C@H]2N(Cc2ccsc2)C1,-6.05,-3.9,-0.139,-1.85,-6.07,2.38,-7.12,-2.63,0,-0.205
Cc1ccc(S(=O)(=O)N2CCC3(CC(C(=O)NCC4CC4)=NO3)C2)cc1 (stereo not given),-5.9,6.49,-4.73,-4.38,0,18.3,5.59,1.58,7.69,-3.09
Cc1cnn(C2CCCN(C(=O)c3cc(C4CC4)on3)C2)c1 (stereo not given),-4.9,10.3,-6.25,5.16,0.82,-0.939,-0.883,4.31,10.8,-1.27
CCNC(=O)CCN1CCC(c2cc(N3CCOCC3)nc(C)n2)CC1,-3.37,5.41,12.8,5.92,16.4,6.51,17.2,2.66,9.76,98.8
O=C(c1cc2cc(F)ccc2[nH]1)N1CCC(Nc2cccnn2)CC1,-5.68,7.79,-3.05,-8.21,-12.9,10.7,14,0.98,-2.35,-5.32
COC(=O)CC(c1cnn(C)c1)c1oc(C)cc(=O)c1O (stereo not given),-7.67,0,0.282,-5.33,-3.85,6.85,8.46,0.532,0,-1.21
CCOCC1CN(Cc2cnn(C)c2)Cc2nn(C)cc21 (stereo not given),0.939,-3.9,-4.11,-5.36,0.81,10.2,4.03,-1.58,0,2.52
CCN(CC)C1CCN(C(=O)NCc2nncn2CC)CC1,-3.6,13.3,-2.94,3.41,3.55,12,21.2,0.526,7.69,-11.2
CN(C)CCN1CCC2(CCN(C(=O)c3ccc(F)cc3)CC2)C1=O,-1.6,14.3,-0.427,-5.44,2.28,16.7,12.2,10.6,12.5,-6.97
Cc1ccc(CCN2CCC(N(C)Cc3noc(C4CC4)n3)C2)cc1 (stereo not given),-0.729,10.3,-7.58,0.0939,3.69,11.7,-3.17,5.26,8.43,-4.27
Cc1c(O)oc(-c2ccc(Br)cc2)nc1=O,-4.74,-73.3,-12.4,2.96,-4.87,12.6,12.7,3.17,15,-18.8
COc1ccccc1NC(=O)CSC1CCc2ccccc2NC1=O (stereo not given),-4.52,13.5,8.46,4.17,17.1,18.3,13,5.85,17.1,-4.97
